Test results reported in PubChem BioAssay (NCATS).
Inconclusive results are not listed. Calls of active or inactive are those of the source. Unless noted, calls come from the whole dose curve; as a rule, active = well fitted curve in the direction sought with a large enough effect; inconclusive = small, poorly fitted or top-dose-only effect, or another doubt; inactive = no such curve, though single readings can be large; an effect the other way counts as inactive or inconclusive.

Experiments:
[1] = qHTS for small molecule inhibitors of Yes1 kinase: Counter Assay (AID 686950);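 note: no kinase present so only ADP-Glo detection of a fixed ADP amount is tested; luminescence from ADP-Glo reporting ADP in a fixed ATP and ADP mixture; 0% = DMSO wells with ATP plus ADP and -100% = ATP-only wells without ADP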
How it was run: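 Enzyme-free detection counter-screen: compounds preincubated 20 min in buffer, then 0.08 mM ATP plus 0.02 mM ADP added for 60 min at room temperature; ADP-Glo luminescence. Buffer 50 mM Tris pH 7.5, 10 mM MgCl2, 150 mM NaCl; normalized to ATP+ADP and ATP-only controls.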

[2] = qHTS profiling for inhibitors of Plasmodium falciparum (3D7) proliferation (AID 743322);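 note: infected erythrocytes exposed to compound for 72 h before lysis; 100% = DMSO vehicle wells and 0% = 0.29 µM artemisinin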; settings: P. falciparum 3D7 proliferation; at 28.7 µM (top of the series) unless noted
How it was run: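 Erythrocytes infected with P. falciparum (0.3% parasitemia, 2.5% hematocrit) incubated with compounds 72 h at 37 C, 5% CO2. Lysis with saponin/Triton buffer containing SYBR Green I, overnight at room temperature in the dark; DNA fluorescence (485/535 nm) normalised to 0.29 uM artemisinin and DMSO.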

[3] = qHTS profiling for inhibitors of Plasmodium falciparum (DD2) proliferation (AID 743323; call rule not given here); settings: lower = more inhibition; at 28.7 µM (top of the series) unless noted
How it was run: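 Parasite DNA quantified by SYBR Green fluorescence (ex 485, em 535 nm) after saponin/Triton lysis and overnight dark incubation. Cultures: 0.3% parasitemia, 2.5% hematocrit, 72 h, 37 C; data scaled between DMSO and 0.29 uM artemisinin.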

[4] = qHTS profiling for inhibitors of Plasmodium falciparum (HB3) proliferation (AID 743324); settings: Plasmodium falciparum HB3 blood-stage proliferation; at 28.7 µM (top of the series) unless noted;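 note: 100% = DMSO vehicle wells and 0% = artemisinin-treated control wells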
How it was run: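 P. falciparum HB3 grown in erythrocytes (0.3% parasitemia, 2.5% hematocrit final) with compound for 72 h at 37 C, 5% CO2. Parasite DNA detected by SYBR Green after saponin/triton lysis overnight; normalized to 0.29 uM artemisinin and DMSO.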

[5] = target: Arylsulfatase A (Homo sapiens) (UniProt P15289); assay: qHTS screen for enhancers of Arylsulfatase A (ASA1): LOPAC Validation Assay (AID 720538); note: 0% is about no effect
Arylsulfatase A (Homo sapiens), sequence (P15289 whole entry, looked up): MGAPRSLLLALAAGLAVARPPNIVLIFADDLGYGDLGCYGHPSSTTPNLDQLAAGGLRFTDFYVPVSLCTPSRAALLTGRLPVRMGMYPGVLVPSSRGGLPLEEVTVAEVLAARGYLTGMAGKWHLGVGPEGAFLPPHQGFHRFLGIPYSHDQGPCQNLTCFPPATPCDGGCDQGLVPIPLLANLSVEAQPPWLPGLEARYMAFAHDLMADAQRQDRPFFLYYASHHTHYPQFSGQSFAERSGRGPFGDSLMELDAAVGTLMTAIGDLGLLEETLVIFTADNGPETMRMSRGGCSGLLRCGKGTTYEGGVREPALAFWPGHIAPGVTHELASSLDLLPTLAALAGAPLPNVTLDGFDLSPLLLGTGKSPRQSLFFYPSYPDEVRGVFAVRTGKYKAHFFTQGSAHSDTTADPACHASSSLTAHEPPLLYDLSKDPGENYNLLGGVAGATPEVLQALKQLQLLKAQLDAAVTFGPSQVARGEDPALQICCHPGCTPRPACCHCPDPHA
How it was run: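 Cell-based enhancement test: residual ASA activity in SV40-transformed I179S patient fibroblasts is measured by pNCS turnover (0.5mM final, 14h, room temperature) following 48h compound incubation; higher fluorescence indicates activation.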

[6] = qHTS for compounds that reverse cellular toxicity of Amyloid beta (A-beta) peptide in yeast: LOPAC Validation Assay (AID 720559);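 note: plate controls were DMSO for no effect and equimolar ferric chloride plus clioquinol rescue for full effect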
How it was run: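 Here, A-beta-toxic yeast grow with test compounds at 30 C for 48 hr before optical density at 600 nm is recorded; data are normalized against DMSO and the FeCl3-clioquinol control.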

[7] = qHTS for Activators of Parkin Expression: LOPAC Validation Assay (NLuc Reporter) (AID 720572;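 note: 0% = DMSO and 100% = positive control compound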)
How it was run: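 Neuronal cells with a Parkin promoter-driven FLuc/NLuc coincidence reporter were treated 24 h at 37 C in 7-point dose response (LOPAC). NLuc luminescence read after FLuc; signals normalized to DMSO and positive control (100%).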

[8] = target: T1, Hexokinase-4 (Homo sapiens) + Glucokinase regulatory protein (Homo sapiens) (UniProt P35557+Q14397); assay: qHTS assay for inhibitors of recombinant human GCK-GKRP interaction: ADP-Glo assay (AID 743206);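 note: plate controls were DMSO plus enzyme for no effect and no enzyme for full effect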
T1 sequence (P35557 whole entry, looked up): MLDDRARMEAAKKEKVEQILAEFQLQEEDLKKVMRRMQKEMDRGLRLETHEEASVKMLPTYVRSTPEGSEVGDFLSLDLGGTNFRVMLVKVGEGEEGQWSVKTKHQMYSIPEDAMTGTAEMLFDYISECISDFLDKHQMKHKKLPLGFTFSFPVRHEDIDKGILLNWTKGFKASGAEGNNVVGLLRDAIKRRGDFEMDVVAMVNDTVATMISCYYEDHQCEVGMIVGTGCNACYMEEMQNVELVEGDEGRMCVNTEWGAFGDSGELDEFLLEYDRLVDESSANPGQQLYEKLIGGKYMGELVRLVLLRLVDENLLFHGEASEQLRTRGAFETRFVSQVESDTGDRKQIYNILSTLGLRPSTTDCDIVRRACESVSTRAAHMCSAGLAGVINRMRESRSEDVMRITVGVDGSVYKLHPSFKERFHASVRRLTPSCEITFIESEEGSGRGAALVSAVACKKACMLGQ
T1 sequence (Q14397 whole entry, looked up): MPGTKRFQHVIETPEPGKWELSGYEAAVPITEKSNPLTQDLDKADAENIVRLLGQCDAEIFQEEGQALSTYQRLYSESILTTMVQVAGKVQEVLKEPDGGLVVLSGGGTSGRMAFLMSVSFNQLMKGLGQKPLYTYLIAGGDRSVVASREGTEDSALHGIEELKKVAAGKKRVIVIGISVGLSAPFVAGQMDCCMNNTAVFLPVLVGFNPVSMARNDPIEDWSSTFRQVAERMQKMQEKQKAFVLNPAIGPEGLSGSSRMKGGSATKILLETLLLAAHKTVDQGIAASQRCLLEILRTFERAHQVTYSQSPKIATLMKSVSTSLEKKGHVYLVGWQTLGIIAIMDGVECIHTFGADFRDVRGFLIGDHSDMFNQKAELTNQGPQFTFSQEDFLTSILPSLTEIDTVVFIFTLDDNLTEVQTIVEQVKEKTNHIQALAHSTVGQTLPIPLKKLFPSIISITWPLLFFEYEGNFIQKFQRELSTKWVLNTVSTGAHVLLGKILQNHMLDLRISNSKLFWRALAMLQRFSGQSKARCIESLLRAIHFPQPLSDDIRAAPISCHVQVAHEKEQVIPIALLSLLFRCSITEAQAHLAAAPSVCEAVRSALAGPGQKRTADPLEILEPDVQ
How it was run: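 GST-GCK and FLAG-GKRP (15 nM each in the dispensed mix, with 2 uM S6P) react with 0.4 mM ATP and 5 mM glucose (final) in Hepes pH 7.6 for 60 min at room temperature. ADP is measured by ADP-Glo luminescence.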

[9] = target: T1, Hexokinase-4 (Homo sapiens) + Glucokinase regulatory protein (Homo sapiens); assay: qHTS assay for inhibitors of recombinant human GCK-GKRP interaction: HTRF assay (AID 743207);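 note: 0% = DMSO with GCK present and -100% = DMSO wells lacking GCK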
How it was run: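 Titration screening format: recombinant GST-GCK and FLAG-GKRP at 5 nM, S6P at 2 uM, labelled anti-tag antibodies, 60 min at RT, dual-wavelength HTRF readout.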

**Q.** With `CCOc1cc2ncc(C#N)c(Nc3ccc(OCc4ccccn4)c(Cl)c3)c2cc1NC(=O)/C=C/CN(C)C` as the compound, how does the outcome [1] read?
**A.** inactive

**Q.** And the remaining parasite growth % (stronger effect = lower value) [2]?
**A.** -0.375%

**Q.** What about the activity, percent of control [3] of the same compound?
**A.** 5.17%

**Q.** What about the remaining proliferation (% of control), lower = more inhibition [4] of the same compound?
**A.** -0.513%

**Q.** For `CN1Cc2c(N)cccc2C(c2ccccc2)C1` (centres undefined), which outcome [5] is on record?
**A.** inactive

**Q.** What about the outcome [6] of the same compound?
**A.** inactive

**Q.** And the outcome [7]?
**A.** inactive

**Q.** And the outcome [8]?
**A.** inactive

**Q.** What about the outcome [9] of the same compound?
**A.** inactive
